# Giardia kill – Giardia lamblia killing | Giardia lamblia trophozoite viability | 340,000 compounds, 0.15% hits | activity change, % at 7.66 µM, hits read low | AID 540267; in the data active means activity change below about -80%; inconclusive means between about -30% and that limit;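 further: parasites exposed to compound for two days anaerobically before the ATP read; on the % scale 0 is the no-effect control and ±100 the full control effect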
#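 Luminescence from cellular ATP indicates surviving trophozoites (100 cells/well) following 48 hrs anaerobic compound treatment at 37 deg C; signal develops 15-30 min at room temperature.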
# TGFb SMAD3 inh – blocks TGF-b signaling; HepG2 CAGA-GFP TGF-b/SMAD3 reporter, GFP fluorescence, 18 h; TGF-beta stimulated, 500 pg/mL final; 410,000 compounds, 1.2% hits; Potency, µM (highest dose often 46.1 µM), without a hit: at the top dose activity, negative = inhibition, hits mostly inhibitors; further: potency means the concentration at half of the fitted maximal effect; on the % scale 0 is the no-effect control and ±100 the full control effect; nearly all actives have a fitted effect of over 65% in size
#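 Per well, imaged GFP fluorescence of HEPG2 CAGA-GFP cells gives the signal; cells get compound, then TGF-beta (500 pg/mL final), 18 h at 37 degrees C; %Activity versus -TGF-beta and +DMSO controls.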
# HT1080-NT tox – kills 2HG-producing HT-1080-NT fibrosarcoma cells; 360,000 compounds, 1.6% hits; HT-1080-NT fibrosarcoma viability, CellTiter-Glo ATP luminescence, 48 h; AID 686970; Potency, µM (doses to about 46.1 µM), for the others: at the highest dose activity, negative = less viability, usual class: cytotoxic;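 further: NT is the 2HG producing partner of a matched IDH1 knockdown line; potency means the concentration at half of the fitted maximal effect; 0% = DMSO-treated cells and -100% = media-only wells without cells; nearly all actives have a fitted effect of over 55% in size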
#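 Viability of the 2HG-overproducing fibrosarcoma line after 48 hours of compound exposure at 37 degrees C was determined by luminescence with CellTiter-Glo, and concentration-effect curves were then fitted and categorized.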
# HT1080 IDH1KD tx – HT-1080 IDH1 knockdown cell toxicity (counter line). Potency, µM (top dose mostly 46.1 µM), without a hit: at the top dose activity, negative = toxicity, actives largely listed as cytotoxic. AID 686971. HT-1080 IDH1 knockdown viability, ATP luminescence, 48 h. 360,000 compounds, 2% hits;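 further: potency means the concentration at half of the fitted maximal effect; 0% = DMSO wells and -100% = cell-free medium wells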
#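 Assay cells: HT-1080 with IDH1 knockdown, 750 per well, RPMI/5% FBS. Exposure: 48 h at 37 °C following 2 h pre-incubation. Read: CellTiter-Glo luminescence; fitted concentration-response, curve class assigned.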
# HepG2 tox – counter-screen for TGF-b inhibitors: cytotoxicity in HepG2 cells; Potency, µM (doses to about 46.1 µM), inactives show at the top dose activity change, negative = cytotoxicity, actives largely listed as cytotoxic; 410,000 compounds, 0.76% hits; HepG2 CAGA-GFP viability, ATP luminescence, 18 h; AID 588856; further: potency means the concentration at half of the fitted maximal effect
#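 HepG2 CAGA-GFP cells (1000/well, DMEM with 1% FBS) received compound, then TGF-beta at 500 pg/mL final, and were incubated 18 hours at 37 degrees C. Viability was read by CellTiter-Glo luminescence. Media-only wells were set as complete cell-killing and DMSO as no toxicity.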
# IL1B secr inh – inflammasome signaling inhibition, IL-1 beta readout; THP-1 LPS/ATP IL-1B secretion, AlphaLISA, 16 h; hits give low values; activity change, % at 57.5 µM; 360,000 compounds, 4.7% hits; in the data active means activity change below about -50%; inconclusive means mostly about -30% to -49%; further: on the % scale 0 is the no-effect control and ±100 the full control effect
#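 Secreted IL-1B measured by AlphaLISA bead assay after 16 h compound exposure of THP-1 cells; compounds (final up to 57.5 uM) added 1 h before LPS (250 ng/mL) and ATP (1.25 mM) stimulation; lower signal means less secretion.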
# * marks the source's active call; other numbers are inactive results; u = inconclusive; x = not tested or not shown; [ ] = remark or other dose. This is a sample that favours compounds with a hit; in the whole collection about 6.5% have one here. Unless noted, the call rests on the fitted dose curve; in most records, active means well fitted curve in the direction sought with a large enough effect; inconclusive means small, poorly fitted or top-dose-only effect, or another doubt; inactive means no such curve, though single readings can be large; an effect the other way counts as inactive or inconclusive.
SMILES,Giardia kill,TGFb SMAD3 inh,HT1080-NT tox,HT1080 IDH1KD tx,HepG2 tox,IL1B secr inh
COc1cc2c(C#CCCO)c(-c3ccsc3)oc(=O)c2cc1OC,18.8,u,-11.7%,-7.7%,-5.1%,-73.2*
CCOC(=O)N1CCN(S(=O)(=O)c2ccc(OC)c(Cl)c2)CC1,5.2,0.0%,9.0%,13.3%,-4.4%,2.4
O=C(Cn1nc(CNc2ccc(Br)cc2)[n+]2c1CCCCC2)c1ccc([N+](=O)[O-])cc1,-9.7,-22.2%,u,u,0.9%,-61.3*
Cc1ccc(OCC(=O)N(C)CC(=O)Nc2cccc(F)c2)cc1,8.5,-15.4%,-1.9%,0.6%,11.5%,0.0
CCc1cccc(CC)c1NC(=O)CNCc1cccs1,-2.2,22.1%,-1.0%,-0.3%,-4.6%,-1.1
Cc1ccc(S(=O)(=O)[N-]c2nc3ccccc3nc2-n2cc[n+](Cc3ccccc3)c2)cc1,-6.0,11.5%,-1.2%,-13.7%,-16.1%,u
CC(=O)C1=C(c2ccccc2)N(C(C)=O)n2c(nnc2C2CCCCC2)S1,x,11.2µM*,x,x,11.2µM*,x
Cc1ccc(/C=C/C(=O)N2CCN(S(=O)(=O)c3ccc(C)c(C)c3)CC2)o1,10.7,10µM*,u,u,-20.8%,0.0
COc1ccccc1NC(=O)CSc1nnc(NC(=O)C2CC2)s1,10.1,-5.5%,-0.4%,-12.3%,-14.1%,25.5
Cc1ccc(NS(=O)(=O)c2sc3ccc(Cl)cc3c2C)cc1,-4.5,u,u,u,-97.6%,-84.6*
N=c1c2c(n(Cc3ccc(Cl)c(Cl)c3)c3c1CCC3)CCCC2,-5.3,u,23.1µM*,18.4µM*,-2.6%,-72.3*
CCNc1nc(NCC)nc(N(C#N)CCOc2ccccc2)n1,-21.4,4.0%,1.1%,-4.4%,-1.7%,-6.2
COc1ccc(CNc2ccc(Br)cc2)cc1,-8.1,-16.2%,-2.7%,-7.9%,-92.0%,-6.2
COc1ccc(NC(=S)N2CCN(C(=O)c3ccco3)CC2)cc1,-10.1,21.1%,-1.2%,1.7%,-11.4%,-27.9
O=C(Cn1nc(CNc2ccc(Cl)cc2)[n+]2c1CCCCC2)c1ccc(Br)cc1,-1.4,0.0%,-13.0%,-19.4%,-37.5%,-52.3*
COc1ccc(Oc2c(Cl)cnn(-c3ccc(F)cc3)c2=O)cc1,9.8,6.8%,u,u,15.0%,-112.1*
CC(=O)Oc1oc(-c2ccccc2)nc1/C=N/c1ccccn1,10.9,-14.9%,11.6%,-0.4%,-16.0%,-101.3*
CC(C)N(Cc1nc(-c2ccc(Cl)cc2)no1)C(=O)/C=C/c1ccccc1,5.2,u,-2.0%,-8.9%,2.3%,-62.1*
CCOc1ccc(-c2nnc(SCC(=O)NC3CC3)o2)cc1,u,-0.2%,5.9%,-2.0%,-14.7%,-7.8
O=c1[nH]c(/C=C/c2ccccc2F)nc2ccccc12,-20.1,0.0%,u,5.8µM*,4.1%,33.8
CC(=O)Nc1ccc2[nH]c3ccccc3c2c1,12.7,13.0%,0.1%,-3.6%,0.4%,-17.8
O=C(OCC(=O)N1CCCCC1)c1ccccc1SCC(=O)N1CCCCC1,-6.3,u,1.7%,-6.3%,18.4%,-13.2
COC(=O)COc1cc(Br)c(/C=C2/SC(=O)N(CC(=O)N3CCCC3)C2=O)cc1OC,-11.8,u,18.2%,19.0%,-35.8%,-14.7
CC(C)CN(C(=O)COC(=O)c1ccc2c(c1)OCCO2)c1c(N)n(Cc2ccccc2)c(=O)[nH]c1=O,-4.9,u,1.5%,1.6%,-3.1%,-8.1
COc1ccc(C(=O)c2sc(Nc3cc(Cl)ccc3C)nc2N)cc1OC,x,u,x,x,-25.8%,x
SMILES,Giardia kill,TGFb SMAD3 inh,HT1080-NT tox,HT1080 IDH1KD tx,HepG2 tox,IL1B secr inh
Cc1ccc(CSCc2ccc(C(=O)NCCC(C)C)o2)cc1,6.9,-1.2%,-22.2%,-4.6%,-7.8%,-66.1*
CC(C)c1cc2c(c(O)c1O)[C@@]13CCCC(C)(C)C1CC2OC3=O (some centres not stated),-2.2,12.6µM*,-29.5%,u,-28.3%,-11.9
C=CCNCCCCOc1ccc(OCc2ccccc2)cc1,25.3,-6.6%,-18.7%,-1.5%,-25.7%,-50.9*
COc1ccc(C/C(N)=N/OC(=O)Cc2ccccc2)cc1OC,-3.6,-7.6%,0.8%,8.1%,6.2%,-3.2
Cc1sc2nc3c(C(=O)N4CCCC4)cc(C(=O)c4ccccc4O)cn3c(=O)c2c1C,10.7,0.5%,4.2%,9.9%,-6.9%,u
CC(C)COc1ccc(C(=O)N(CC(=O)Nc2ccccc2C(F)(F)F)Cc2ccco2)cc1,-1.5,-9.7%,u,-28.2%,-6.9%,-72.1*
CC(=O)c1cccc(NC(=O)CCc2c(C)nc3nc(CN)nn3c2C)c1,x,14.1%,x,x,4.1%,x
Cc1ccc(OC(=S)Nc2ccc(O)cc2)cc1,-21.9,17.4%,10.2%,9.0%,0.6%,-6.6
Cc1cccn2c(=O)c3cc(C(=O)NCCCN4CCCC4=O)n(C)c3nc12,9.9,-18.5%,-2.5%,4.8%[9.24 µM],-32.0%,-76.9*
Clc1cccc(Cc2c(-c3ccco3)nc3c4ccccc4ccn23)c1,x,x,u,u,x,-2.2
COCCCNC(=O)c1ccc(Cn2c(=O)c3ccccc3n(Cc3cc(C)ccc3C)c2=O)cc1,10.7,-9.7%,-1.5%,-5.2%,-22.1%,-18.5
Cn1ncc2c(Nc3cccc(Cl)c3)nc(Nc3cccc(Cl)c3)nc21,-1.7,u,14.6µM*,20.6µM*,22.4µM*,-81.1*
O=c1cc(-c2ccccc2Cl)oc2cc(O)cc(O)c12,-27.4,-21.4%,-2.7%,7.6%,-17.8%,45.8
COc1cc(C2NC(=O)NC(C)=C2C(=O)OC(C)(C)C)ccc1OCC(N)=O (configuration not stated),-5.6,-30.0%,-1.5%,0.7%,1.1%,5.1
Cc1ccccc1NC(=O)CSc1nnc(COc2ccc(Cl)cc2)o1,x,0.4%,x,x,-10.0%,x
Cc1ccc(C)c(NC(=O)CN(C)C(=O)c2ccc3[nH]c4c(c3c2)CC(C)CC4)c1 (configuration not stated),15.7,u,u,u,-33.8%,-54.5*

# High-throughput results as filed in PubChem.
